# Results as given in PubChem BioAssay AID2551 (National Center for Advancing Translational Sciences (NCATS), 2010).
# Out of some 310,000 compounds screened, about 17,000 (5.5%) were called active. Inconclusive results (about 11%) are left out. What follows is part of a selection rich in actives, with near analogues and random picks from the rest. A number with no mark means an inactive call. Calls come from the whole dose curve; as a rule, active = well fitted inhibition curve with a large enough effect; inconclusive = small, poorly fitted or top-dose-only effect, or effect the other way; inactive = no such curve, though single readings can be large or run the other way.
# Molecular target: Nuclear receptor ROR-gamma (Mus musculus) (UniProt P51450)
# Assay: qHTS for inhibitors of ROR gamma transcriptional activity; note: nearly all actives have a fitted effect of over 60% in size
# Conditions: Drosophila S2 Gal4-RORgamma UAS-luciferase reporter, 20 h; series mostly up to 53.6 µM; activity change, negative = inhibition: at the top concentration
# Summary of the method: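 Luminescence from a UAS-regulated Photinus luciferase reporter in stably transfected Drosophila Schneider cells is measured; decreased signal marks ROR gamma inhibition. Fusion expression is induced by 700 uM copper sulfate for 20 hr.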
# % is set by controls: 0 for no effect and ±100 for the full control effect; potency is the fitted concentration of half-maximal effect.
# Chain of Nuclear receptor ROR-gamma (Mus musculus) (P51450 whole entry, looked up): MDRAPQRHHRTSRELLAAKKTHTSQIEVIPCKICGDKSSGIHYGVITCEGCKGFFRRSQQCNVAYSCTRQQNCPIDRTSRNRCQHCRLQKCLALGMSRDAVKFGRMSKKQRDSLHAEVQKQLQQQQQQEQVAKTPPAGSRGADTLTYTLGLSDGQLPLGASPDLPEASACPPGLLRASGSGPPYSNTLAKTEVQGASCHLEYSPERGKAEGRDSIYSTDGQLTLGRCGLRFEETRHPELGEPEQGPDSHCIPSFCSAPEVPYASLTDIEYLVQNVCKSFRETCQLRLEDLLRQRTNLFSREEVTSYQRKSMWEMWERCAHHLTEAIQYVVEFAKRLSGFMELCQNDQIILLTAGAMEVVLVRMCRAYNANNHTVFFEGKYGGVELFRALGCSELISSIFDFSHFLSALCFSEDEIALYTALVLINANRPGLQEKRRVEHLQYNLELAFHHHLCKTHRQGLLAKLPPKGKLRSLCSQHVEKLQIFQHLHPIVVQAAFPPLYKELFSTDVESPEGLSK
SMILES,"activity change, negative = inhibition",Potency
Cc1ccc(OCCOc2cccc(/C=N/NC(N)=O)c2)cc1,-0.897%,
CCCCn1c(-c2cccc(C)c2)nc2cc3[nH]c(=O)c(C(C)C)nc3cc21,-44.1%,
CCOC(=O)c1[nH]cnc1C(=O)Nc1ccccc1C,,12.6 µM (active)
COC(=O)c1sc(=S)n(-c2ccccc2)c1N,0.645%,
CC1Sc2ccc(S(=O)(=O)CCC(=O)NCc3ccccc3Cl)cc2NC1=O (stereo not drawn),10.1%,
Cc1ccc(Cn2c(C)c3cnn(CC(=O)NCc4ccccn4)c(=O)c3c2C)cc1,-19.1%,
Cc1cccc(NC(=O)c2nc(S(=O)(=O)Cc3ccccc3)ncc2Cl)c1,,7.08 µM (active)
Fc1ccc(Br)cc1/C=N/n1cnnc1,-8.64%,
CCC(=O)Nc1nc2ccccc2n1Cc1ccccc1C,,2 µM (active)
Cc1cc(N2CCCC2)n2nc(C)c(-c3ccccc3)c2n1,19%,
CCOc1cc(N2CCOCC2)c(OCC)cc1NC(=O)COc1cccc2cccnc12,-34.3%,
COc1ccc(C)cc1N(CC(=O)NC(C)c1ccccc1)S(C)(=O)=O (stereo not drawn),16.1%,
O=C1c2cccc3cc(Br)cc(c23)C(=O)N1Nc1ccccc1,-19.1%,
CC1(C)Cc2c(sc3nc4n(c(=N)c23)CCCCC4)CO1,25.8%,
O=C(Nc1cc2ccccc2oc1=O)C1CCCCC1,14.7%,
O=C(CN(Cc1ccccc1)C(=O)CCC(=O)Nc1ccccn1)NCCc1ccccc1,24.4%,
O=C(Nc1nc2ccc([N+](=O)[O-])cc2s1)c1ccncc1,13%,
O=C(NC(Nc1nc2ccc([N+](=O)[O-])cc2s1)(C(F)(F)F)C(F)(F)F)c1ccccc1,,6.31 µM (active)
COc1cccc(CNC(=O)CCN2C(=S)NC(C)(C)CC2C)c1 (stereo not drawn),-30.2%,
CN(C)c1ccc(/C=C/C(=O)c2ccc(C(C)(C)C)cc2)cc1[N+](=O)[O-],-0.484%,
CCOC(=O)N1CCN(C(=O)C(C)NC(=O)c2ccco2)CC1 (stereo not drawn),10.7%,
CC1=C(C(N)=O)C(c2ccc(Br)cc2)n2ncnc2N1 (stereo not drawn),-6.5%,
COc1cc(/C=C(\C#N)c2nc3c(s2)CC(C)CC3)ccc1O (stereo not drawn),,1.41 µM (active)
CN1CCN(NC(=O)Nc2ccc(Br)cc2)CC1,16.6%,
COc1ccc(-c2nc(CS(=O)(=O)CC(=O)NCc3cccc(Br)c3)c(C)o2)cc1,-4.95%,
O=C(CN1C(=O)COc2ccc(Cl)cc21)Nc1ccc(N2CCOCC2)cc1,-16.7%,
CC1CN(C(=S)Nc2ccc(Br)cc2Cl)CC(C)O1 (stereo not drawn),,12.6 µM (active)

SMILES,"activity change, negative = inhibition",Potency
O=C(CCc1nnc2ccc(NCCCN3CCCC3=O)nn12)NCc1ccccc1Cl,-9.05%,
COc1ccccc1NC(=S)N1CCN(C(c2ccccc2)c2ccccc2)CC1,,3.55 µM (active)
N#C/C(=C/c1ccc(-c2ccccc2[N+](=O)[O-])o1)C(=O)NCCN1CCCCC1,0.585%,
O=C(CS(=O)(=O)Cc1ccccc1)NCC1CCCO1 (stereo not drawn),0.86%,
CC1=CC(C)(C)N(C(=O)CSc2nnc(-c3ccccc3)o2)c2ccc(C)cc21,3.05%,
O=C(c1ccccc1)c1ccc(C(=O)N2CCN(c3ccccc3)CC2)cc1,-4.53%,
CCOC(=O)c1c(C(C#N)C#N)cc(C)nc1C,-1.43% [at 10 µM],
COc1ccc(C2/C(=C(/O)c3ccc4c(c3)CC(C)O4)C(=O)C(=O)N2Cc2ccncc2)cc1 (stereo not drawn),-8.85%,
C=CCn1c(SCC(=O)NCCCO)nc2sc3c(c2c1=O)CCC3,12.8%,
CCc1ccc(CN(C)Cc2nc(Cc3ccccc3)no2)nc1,,11.2 µM (active)
O=C(Cn1nnc(-c2ccccc2)n1)N/N=C/c1ccc(-c2ccc(Cl)cc2)o1,,7.08 µM (active)
Cc1ccc(CN2CCN(c3ncccn3)CC2)c(C)c1,18.7%,
COc1cc(/C=N/O)ccc1OCc1ccc([N+](=O)[O-])cc1,-23%,
COc1cc(CCC(=O)N2CCN(c3ccccc3Cl)CC2)cc(OC)c1OC,19%,
S=C(NCc1cccnc1)Nc1ccc(Cl)cc1Cl,0.343%,
Cc1ccc(CS(=O)Cc2ccc(C(=O)N3CCOCC3)o2)cc1 (stereo not drawn),8.91%,
O=C(NNC(=S)Nc1ccc(F)cc1)[C@H]1C[C@@H]1c1ccccc1,-42.6%,
COc1ccc(CNC(=O)c2c[nH]c3c(OC)cc(OC)cc3c2=O)cc1,8.69%,
Cc1ccc(/C=N/NC(=O)Cn2ccc(C(F)(F)F)n2)o1,0.733%,
CC(NC(=O)C(=O)Nc1nccs1)c1ccccc1 (stereo not drawn),-16.6%,
COc1ccc(C(=O)NCC(=O)N/N=C/c2cccnc2)cc1,-17.1%,
Cc1cc(NCc2ccco2)n2c(nc3ccccc32)c1C#N,38.8%,
CS(=O)(=O)N(CC(=O)N1CCN(Cc2ccccc2)CC1)c1ccc2c(c1)OCCO2,-13.4%,
CC(C)(C)C(=O)Cn1c(NCCO)nc2ccccc21,20.4%,
Oc1ccc(/C=N/Nc2nc(-c3ccccc3F)nc3ccccc23)c(O)c1,,10 µM (active)
Cc1nnnn1/C(=C\c1ccccc1)C(=O)OCC(=O)N1CC2(C)CC1CC(C)(C)C2 (stereo not drawn),,5.01 µM (active)
